HT1080NT lethal: kills 2HG-producing HT-1080-NT fibrosarcoma cells. actives 1.6% (n = 360,000). HT-1080-NT fibrosarcoma viability, CellTiter-Glo ATP luminescence, 48 h. Potency, µM (series often up to 46.1 µM), for inactives: top-dose activity, negative = less viability, usual class: cytotoxic. AID 686970;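 note: NT is the 2HG producing partner of a matched IDH1 knockdown line; potency is the fitted concentration of half-maximal effect; 0% = DMSO-treated cells and -100% = media-only wells without cells; nearly all actives have a fitted effect of over 55% in size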
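Viability of the 2HG-overproducing fibrosarcoma line after 48 hours of compound exposure at 37 degrees C was determined by luminescence with CellTiter-Glo, and concentration-effect curves were then fitted and categorized.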
HT1080 IDH1KD tx: HT-1080 IDH1 knockdown cell toxicity (counter line); actives 2% (n = 360,000); HT-1080 IDH1 knockdown viability, ATP luminescence, 48 h; Potency, µM (highest dose often 46.1 µM), for the others: top-dose activity, negative = toxicity, actives largely listed as cytotoxic;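 note: potency is the fitted concentration of half-maximal effect; 0% = DMSO wells and -100% = cell-free medium wells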
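Knockdown cells (IDH1KD HT-1080) received compounds 2 h after plating at 750 cells/well and were kept 48 h at 37 °C in 5% FBS RPMI. A CellTiter-Glo luminescence read gave % activity for curve fitting.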
IL1B secr inh: inhibitors of inflammasome signaling (IL-1 beta secretion). THP-1 LPS/ATP IL-1B secretion, AlphaLISA, 16 h; stronger effect = lower value. activity change, % at 57.5 µM. actives 4.7% (n = 360,000); in the data active = activity change below about -50%; inconclusive = mostly about -30% to -49%
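Secreted IL-1B measured by AlphaLISA bead assay after 16 h compound exposure of THP-1 cells; compounds (final up to 57.5 uM) added 1 h before LPS (250 ng/mL) and ATP (1.25 mM) stimulation; lower signal means less secretion.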
TDP1 cell noCPT: qHTS for Inhibitors of human tyrosyl-DNA phosphodiesterase 1 (TDP1): qHTS in cells in absence of CPT. actives 15% (n = 420,000). Potency, µM (highest dose often 46.2 µM), inactives show at the top dose activity change, negative = growth inhibition, actives largely listed as inhibitors. AID 686978, 2013. DT40 Tdp1-/- hTDP1 cells, no CPT, ATP luminescence, 48 h; note: potency is the fitted concentration of half-maximal effect; nearly all actives have a fitted effect of over 55% in size
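Readout: luminescence from CellTiter-Glo after 30 min in the dark at RT. Cells: DT40 Tdp1-/- with stable hTDP1, 400/well. Exposure: compounds alone, ≥48 hr, 37 °C.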
TDP1 cell CPT: growth inhibition of DT40 Tdp1-/-;hTDP1 cells with camptothecin (screen for TDP1 inhibitors); chicken DT40 Tdp1-/-;hTDP1 cells + 20 nM CPT, ATP luminescence, 48 h; Potency, µM (doses to about 46.2 µM), without a hit: top-dose activity change, negative = growth inhibition, hits mostly inhibitors; actives 12% (n = 420,000); note: potency is the fitted concentration of half-maximal effect; nearly all actives have a fitted effect of over 55% in size
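Cell growth measured by CellTiter-Glo luminescence after a minimum 48 h, 37 C compound exposure with 20 nM CPT in Tdp1-knockout DT40 cells stably expressing hTDP1, seeded 400/well; qHTS titration format.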
* marks the source's active call; other numbers are inactive results; ? = inconclusive; nt = no result shown; [ ] = dose if it differs, or a comment. Sampled rows, rich in hits. Any-hit rate of the full collection: about 19%. Unless noted, calls come from the whole dose curve; as a rule, active = well fitted curve in the direction sought with a large enough effect; inconclusive = small, poorly fitted or top-dose-only effect, or another doubt; inactive = no such curve, though single readings can be large; an effect the other way counts as inactive or inconclusive. Unless noted, % is set by controls: 0 for no effect and ±100 for the full control effect.

SMILES	HT1080NT lethal	HT1080 IDH1KD tx	IL1B secr inh	TDP1 cell noCPT	TDP1 cell CPT
Fc1cccc(Cc2noc(CN3CCCCC3CCc3ccccn3)n2)c1 (stereo not drawn)	-22%	0%	-79*	?	8%
COc1cccc(NC(=O)CCCn2c(=O)c3cccn3c3cccnc32)c1	nt	nt	nt	21µM*	?
CC(C)(C)NC(=O)C1C(c2ccc(C(F)(F)F)cc2)=Nc2ccccc2N1C(=O)c1cccc2ccccc12 (stereo not drawn)	18%	8%	24	?	?
O=C(c1cc(-c2ccccc2Cl)nc2ccccc12)N1CCN(c2ccccc2O)CC1	1%	13%	-70*	?	18µM*
COc1ccccc1NC(=O)C(C)OC(=O)c1cccc(-n2cnnn2)c1 (stereo not drawn)	-9%	2%	34	-30%	?
COCCCNC(=S)N1CCN(S(C)(=O)=O)CC1	-2%	-3%	-6	10%	2%
CCC1=C(OC(=O)N(CC)CC)N2C(=O)OC(=NCCc3c[nH]c4ccccc34)[C@]2(C)[C@H]2C1=CC[C@H]1C(=O)N(C)C(=O)[C@H]12	14%	6%	1	-21%	?
NNC(=O)c1cccc(Cn2cc(Br)c([N+](=O)[O-])n2)c1	-18%	?	-17	?	?
CCCc1cc(=O)n2c([nH]c3ccccc32)c1C#N	-2%	5%	8	-28%	?
CCOC(=O)c1c(C)n(C)c2cc(Br)c(C(=O)OC)cc12	-6%	-5%	-12	?	-18%
CO[C@H]1/C=C\O[C@@]2(C)Oc3c(C)c(O)c4c(O)c(c(C=NN5CCN(C6CCCC6)CC5)c(O)c4c3C2=O)NC(=O)C(C)=CC=C[C@H](C)[C@H](O)[C@@H](C)[C@@H](O)[C@@H](C)[C@H](OC(C)=O)[C@H]1C	nt	nt	nt	3.2µM*	5.6µM*
COc1cccc(C2(c3cccc(OC)c3)CC2C(=O)Nc2cccc3ccccc23)c1 (stereo not drawn)	2%	0%	16	26µM*	?
O=C(NC1CCCC1)C(c1ccccn1)N(C(=O)c1csnn1)C1CCCCC1 (stereo not drawn)	11%	12%	37	?	21µM*
Cc1ccc(S(=O)(=O)N2CCC(=O)N(CCOCc3ccc(C(F)(F)F)cc3)CC2)cc1	-4%	-8%	?	8.2µM*	4.6µM*
Cc1sc(NC(=O)c2cccc([N+](=O)[O-])c2)c(C(N)=O)c1-c1ccc(C(C)(C)C)cc1	22%	21%	-17	21µM*	?
CCn1nc(C)c(NC(=O)CC23CC4CC(CC(C4)C2)C3)c1C	-3%	-14%	47	21µM*	?
CCCCc1c(C)nc2cc(-c3ccco3)[nH]n2c1=O	-1%	7%	-96*	?	-1%
Cc1ccccc1OCC(=O)Nc1ccccc1C(=O)OCc1cc(=O)n2c(C)csc2n1	nt	nt	nt	4.6µM*	2.6µM*
Cc1cc(Cl)cc(Cl)c1CNc1c([N+](=O)[O-])c(=O)oc2ccccc12	-17%	-17%	11	16µM*	?
COc1ccccc1-n1nnnc1SCC(=O)NCC1(N2CCOCC2)CCCCC1	1%[9.24 µM]	5%	-11	-20%	?
Fc1ccc(-n2cc(CNCCc3ccccn3)c(-c3ccccc3Cl)n2)cc1	21µM*	21µM*	-74*	7.3µM*	9.2µM*
Cc1ccc(C23CC4CC(CC(C(=O)NC(C)C)(C4)C2)C3)cc1	-4%	-1%	-20	26µM*	?
c1ccc(Nc2c3c(nc4ncnn24)CCC3)cc1	2%	3%	6	-1%	-29%
CCOC(=O)C1=CCN(S(=O)(=O)c2ccc(C)cc2)C1c1cccc(C)c1 (stereo not drawn)	-21%	?	31	18µM*	?
O=C(CSc1nc2c([nH]c3ccccc32)c(=O)n1-c1ccc(F)cc1)NCc1ccc(F)cc1	nt	nt	nt	15µM*	?
SMILES	HT1080NT lethal	HT1080 IDH1KD tx	IL1B secr inh	TDP1 cell noCPT	TDP1 cell CPT
CCN(CC1COc2ccccc2O1)C(=O)CN1C(=O)NC(C)(c2ccc(C)cc2)C1=O (stereo not drawn)	7%	-3%	8	23µM*	?
Cc1ccc(COCCN2CCN(S(=O)(=O)c3ccccc3)CCC2=O)cc1	3%	7%	8	-27%	-25%
COc1cccc(CNS(=O)(=O)c2cc(-c3cc(C)no3)ccc2C(C)C)c1	-16%	?	-24	?	21µM*
CCOc1ccc(C(=O)Nc2ccc(-c3cc4ccccc4oc3=O)c(C)c2)cc1[N+](=O)[O-]	-8%	-11%	66	12µM*	13µM*
NCCOB(c1ccccc1)c1ccccc1	nt	nt	nt	16µM*	?
O=C(COc1cc(F)ccc1[N+](=O)[O-])NCCN1C(=O)CSC1=O	-9%	12%	?	12%	8%
NC(=O)c1cc2cc(Br)ccc2oc1=NCc1ccccc1	0%	-6%	-65*	-29%	-25%
CC(C)/C=C/C(=O)N1CCC(N2CCC(C(=O)N3CCOCC3)CC2)CC1	1%	8%	-12	-2%	-3%
COc1ccc(NC(=O)c2ccc([N+](=O)[O-])o2)cc1	-4%	?	-96*	23µM*	16µM*
CCc1ccc(NC(=O)Cn2nc(SC)c(S(=O)(=O)c3ccc(OC)cc3)c2N)cc1	nt	nt	nt	-20%	-12%
CCOc1ccc2nc(NC(=O)C3=NNC(=O)CC3)sc2c1	14%	13%	-2	11%	7%
COc1cccc(C(C)(O)c2nc(-c3ccc(F)cc3OC)cs2)c1 (stereo not drawn)	?	?	18	?	23µM*
C=C1CC2(CC(c3ccccc3)OC(c3ccccc3)C2)OC1=O (stereo not drawn)	?	16µM*	-115*	2.6µM*	1.8µM*
COc1ccc(CNC(=O)Nc2ccc3c(c2)c(=O)n(C)n3Cc2cc(C)cc(C)c2)cc1	24%	-1%	12	?	21µM*
COc1ccc(-c2cn3c(n2)sc2cc(C(=O)NC4CCCc5ccccc54)ccc23)cc1 (stereo not drawn)	nt	nt	nt	5.8µM*	8.2µM*
